Experimental data as given in paper PMC4336329 (PLoS ONE, 2015).
Among all 310,000 compounds or so, about 14,000 (4.5%) showed an effect of 50% or more. The effect is printed as a negative number. Shown is part of a subset that was picked to be rich in strong results.

Target: human ether-à-go-go-related gene (hERG) potassium channel (human, UniProt Q12809)
Assay: primary screen, population patch clamp on CHO cells stably expressing hERG; higher = less effect of the substance
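Also: peak tail current of the secondary pulse compared with the same well before compound.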

Chain of human ether-à-go-go-related gene (hERG) potassium channel (Q12809 whole entry, looked up): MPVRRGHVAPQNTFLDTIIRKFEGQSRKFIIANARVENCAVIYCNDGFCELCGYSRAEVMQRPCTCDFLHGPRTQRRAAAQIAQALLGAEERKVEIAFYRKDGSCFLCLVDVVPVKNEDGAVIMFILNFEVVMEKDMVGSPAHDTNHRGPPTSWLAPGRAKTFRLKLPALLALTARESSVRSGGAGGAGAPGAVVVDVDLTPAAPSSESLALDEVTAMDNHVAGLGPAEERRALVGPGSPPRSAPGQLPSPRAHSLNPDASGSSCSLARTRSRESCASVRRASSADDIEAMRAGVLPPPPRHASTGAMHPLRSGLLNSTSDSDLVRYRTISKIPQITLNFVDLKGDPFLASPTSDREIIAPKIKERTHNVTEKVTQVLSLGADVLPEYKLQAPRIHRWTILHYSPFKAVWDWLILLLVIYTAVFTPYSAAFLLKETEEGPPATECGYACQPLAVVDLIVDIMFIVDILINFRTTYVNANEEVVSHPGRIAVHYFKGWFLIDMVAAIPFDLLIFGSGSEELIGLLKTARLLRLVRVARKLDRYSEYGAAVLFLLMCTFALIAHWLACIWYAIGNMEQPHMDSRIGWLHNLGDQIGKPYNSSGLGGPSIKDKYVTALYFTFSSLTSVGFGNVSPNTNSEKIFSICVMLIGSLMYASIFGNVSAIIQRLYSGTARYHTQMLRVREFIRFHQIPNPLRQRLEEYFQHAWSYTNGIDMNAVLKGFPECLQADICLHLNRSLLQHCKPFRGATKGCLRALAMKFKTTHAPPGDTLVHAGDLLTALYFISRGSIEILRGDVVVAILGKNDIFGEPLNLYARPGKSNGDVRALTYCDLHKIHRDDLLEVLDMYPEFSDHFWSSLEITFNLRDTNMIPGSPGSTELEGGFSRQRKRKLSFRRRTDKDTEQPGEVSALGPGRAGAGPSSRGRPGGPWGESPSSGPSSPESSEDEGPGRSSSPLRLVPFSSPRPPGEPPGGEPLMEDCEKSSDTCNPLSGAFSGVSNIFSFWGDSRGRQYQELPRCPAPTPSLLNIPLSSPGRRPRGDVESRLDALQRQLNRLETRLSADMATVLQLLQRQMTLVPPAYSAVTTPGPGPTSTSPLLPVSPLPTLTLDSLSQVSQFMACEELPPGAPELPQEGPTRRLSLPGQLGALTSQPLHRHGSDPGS

| Compound | hERG current change (%, negative = inhibition) at 10uM |
| --- | --- |
| Cc1cc(=O)[nH]c(/N=C(\N)Nc2cccc3ccccc23)n1 | 11.5% |
| CCOc1ccc(N(Cc2ccc(C(=O)O)cc2)S(=O)(=O)c2ccc(C)cc2)cc1 | -12.5% |
| Cc1c(C(=O)NN2CCOCC2)oc2ccccc12 | 16.5% |
| O=C(NCCC(NS(=O)(=O)OCC(Cl)(Cl)Cl)c1ccccc1)C(F)(F)F (centres unmarked) | -16.4% |
| Cc1nc2ncnn2c(C)c1CCC(=O)Oc1ccccc1 | -5.02% |
| COC(c1ccccc1)c1nnc(CCC(=O)NC2C3CC4CC(C3)CC2C4)o1 (centres unmarked) | -3.85% |
| CC(C)c1ccc(OCc2ccc(C(=O)NN3CCN(C)CC3)o2)cc1 | -31.7% |
| COc1ccc(CN2CCN(C(=O)c3ccco3)CC2)cc1OCc1ccccc1 | -51.2% |
| O=C(NCC(=O)N1CCN(C(=O)c2ccco2)CC1)c1ccccc1 | -7.74% |
| CCCn1c(=O)c(C(=O)NCc2ccncc2)c(O)c2ccccc21 | -63% |
| COC(=O)c1cccc(S(=O)(=O)N2CCOCC2)c1 | 6.61% |
| Cc1ccc(-n2cc(-c3ccccc3)c3c(=O)[nH]cnc32)cc1 | 8.89% |
| COc1ccc(-c2ncc(CN3CCC(CO)(Cc4cccc(OC)c4)CC3)cn2)cc1 | -4.79% |
| Cc1cc(Br)c(S(=O)(=O)NCCN2CCOCC2)cc1C | 7.8% |
| O=c1c(Cc2c(F)cccc2Cl)c(O)ccn1C1CC1 | -11.7% |
| CC(OC(=O)CCCOc1ccccc1)C(=O)NC(N)=O (centres unmarked) | 9% |
| Cc1ccc(OCCCCn2cnc3ccccc32)c(C)c1.O=C(O)C(=O)O | -20.5% |
| O=C(/C=C/c1ccc2ccccc2n1)N1CCN(S(=O)(=O)c2ccccc2F)CC1 | -15.9% |
| CC(C)=C1C2CCC1C1C(=O)N(c3ccc(C)c(C)c3)C(=O)C21 (centres unmarked) | 3.55% |
| COc1ccc(CN2CCN(C(=O)c3ccco3)CC2)cc1OC.O=C(O)C(=O)O | 16.8% |

| Compound | hERG current change (%, negative = inhibition) at 10uM |
| --- | --- |
| O=C(NNc1nc2ccccc2nc1C(F)(F)F)c1ccccc1 | 11.9% |
| CN(C)CCn1c(=O)n(-c2cccc(Cl)c2)c(=O)c2c3c(sc21)CCCCC3 | -20.7% |
| CCOC(=O)Nc1nc(-c2ccc(Cl)cc2Cl)cs1 | 11.7% |
| CCc1noc(C)c1C(=O)Nc1nc(-c2ccc(OC)cc2)cs1 | -6.43% |
| OCC1(CCc2ccccc2)CCN(Cc2c(F)ccc(F)c2F)CC1 | -36.9% |
| Cc1ccc(-c2nc3ccc(NS(=O)(=O)c4ccccc4)cc3[nH]2)o1 | -47.3% |
| COC(=O)c1ccc(-c2nc(CN3CCCN(C(=O)c4ccco4)CC3)c(C)o2)cc1 | -41.4% |
| Cc1ccc2nsnc2c1S(=O)(=O)N1CCN(C(=O)C2CCCO2)CC1 (centres unmarked) | 2.61% |
| C[C@]12C(=O)N(c3ccc(Cl)cc3)C(=O)N1[C@@H]1c3ccccc3OC[C@@H]1[C@H]2c1ccccc1 | 8.19% |
| CN1CCC(OC(=O)c2ccccc2Cl)CC1.Cl | 0.522% |
| Cc1c(S(=O)(=O)N2CCCC(C)C2)c(=O)n(C)c(=O)n1C (centres unmarked) | -2.74% |
| CCCCCC(O)(CCN1CCCCC1)c1ccccc1.Cl (centres unmarked) | -82.4% |
| COC(=O)c1ccccc1OCCN1CCCCCC1.O=C(O)C(=O)O | -46.2% |
| O=C(CN1C(=O)COc2ccccc21)c1cccc(Cl)c1 | -14.4% |
| Cc1ccc(S(=O)(=O)N2CCN(S(=O)(=O)c3ccc4c(c3)OCCO4)CC2)cc1 | 8.43% |
| CCN(C(=O)C1CCCN(c2ncnc3c2nc2n3CCCCC2)C1)c1cccc(Cl)c1 (centres unmarked) | -62.5% |
| COc1cccc(C2C(=O)c3ccccc3C2=O)c1 | 16.9% |
| COc1ccccc1Nc1nc(N)nc(CCl)n1 | 3.4% |
| CCCOc1ccc(C(=O)N2CCN(c3ccc(NC(=O)CC)cc3Cl)CC2)cc1 | -77% |
| CCCOc1ccc(C(=O)ON=C2CCN(C)CC2)cc1.Cl | -9.07% |

| Compound | hERG current change (%, negative = inhibition) at 10uM |
| --- | --- |
| COc1ccc(Cc2noc(CN(C)CC3CCN(Cc4ccccc4)CC3)n2)cc1OC | -22.9% |
| CCn1nnc(NC(=O)C(C)(c2ccccc2)c2ccccc2)n1 | -10.4% |
| CCOc1ccc(C(=O)NCC(=O)Nc2ncccc2C)cc1OCC | 18% |
| O=C(CSCc1ccccc1Br)N/N=C/c1ccc(OCC(=O)N2CCCCC2)cc1 | -15.9% |
| Cc1cccc(Nc2c3c(nc4ccccc24)CCC3)c1.Cl | -71.5% |
| O=C(O)CCC(=O)N1N=C(c2ccc(Br)cc2)CC1c1ccc(Br)cc1 (centres unmarked) | 20.6% |
| COc1ccccc1C(=O)Nc1ccnn1C1CCN(Cc2cn(C)c3ccccc23)CC1 | -83.6% |
| COc1ccc(CNC(=O)CN2CCC(C(=O)c3ccc(OC)cc3)CC2)cc1 | -58% |
| COC(=O)Cn1c(=NC(=O)c2nc3ccccc3s2)sc2cc(S(N)(=O)=O)ccc21 | 6.74% |
| CCOC(=O)c1c(NC(=S)Nc2ccc(Cl)cc2)sc2c1CCN(C)C2 | -74.2% |
| Cc1cc(C)c(S(=O)(=O)Nc2cccc3nsnc23)c(C)c1 | -3.18% |
| O=C(C1=C[C@H](c2ccc(C(F)(F)F)cc2)C[C@H](OCc2ccc(CO)cc2)O1)N1CCCCCCC1 | -17.7% |
| COc1ccc(N2CCc3c(C)nc4c(OC)cc(OC)cc4c32)c(OC)c1 | -75.3% |
| COc1ccccc1NS(=O)(=O)c1cccc(C(=O)NCC2(N(C)C)CCCCC2)c1 | -22.2% |
| CSc1ccc(S(=O)(=O)N2CCC(C(=O)NC3CC3)CC2)cc1 | -7.17% |
| CN(CCCNC(=O)c1cccn2c(=O)c3ccccc3nc12)Cc1ccccc1 | -74.1% |
| CSc1cccc(NC(=O)OC2CCCCCCCCCCC2)c1 | 7.83% |
| COC(=O)c1cc2nc(-c3ccccc3)cc(C(F)(F)F)n2n1 | 19.7% |
| O=C(c1ccc(Cl)s1)N1CCCC(N2CCN(c3ccc(F)cc3)CC2)C1 (centres unmarked) | -70.1% |
